Holding throughout (assay): qHTS profiling for inhibitors of Plasmodium falciparum proliferation (AID 504749); further: nearly all actives have a fitted effect of over 60% in size
Holding throughout (settings): P. falciparum in erythrocytes, SYBR Green DNA, 72 h; series mostly up to 28.7 µM

One assay relates to AS120. The method, boiled down:
(§1)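 P. falciparum-infected erythrocytes (0.3% parasitemia, 2.5% hematocrit final) were exposed to compounds for 72 h at 37 C in 5% CO2, then lysed with SYBR Green buffer overnight at room temperature; parasite DNA fluorescence was normalized to artemisinin and DMSO controls.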

A further assay has as its system ATS189. In outline: as §1
The subject of another assay is C2A. In outline: as §1
For the next assay, the system named is CP185. In outline: as §1
Another assay relates to CP191. In outline:
as §1

The subject of another assay is CP237. In outline: as §1
The subject of another assay is CP238. The method, boiled down: as §1
In the next assay the test system is CP250. In outline: as §1
The next assay concerns CP252. The method, boiled down:
as §1

Another assay relates to CP256. In outline: as §1
Another assay deals with CP265. The method, boiled down:
as §1

Another assay deals with CP329. In outline: as §1
A further assay has as its system DIV30. In outline: as §1
The next assay relates to ECU. In outline:
as §1

For another assay, the system named is HB3. The method, boiled down:
as §1

The next assay deals with P93_24. In outline:
as §1

Another assay has as its system P94_40. In outline: as §1
Another assay has as its system PC26. In outline:
as §1

A further assay has as its system SC27B. In outline:
as §1

A further assay has as its system TAB113. The method, boiled down: as §1

Inconclusive results are not listed. Calls of active or inactive are those of the source. The call rests on the fitted dose curve; in most records, active means well fitted inhibition curve with a large enough effect; inconclusive means small, poorly fitted or top-dose-only effect; inactive means flat fitted curve, though single readings scatter.
Potency means the concentration at half of the fitted maximal effect.

Regarding `Cc1onc(-c2c(F)cccc2Cl)c1C(=O)N[C@@H]1C(=O)N2[C@H]1SC(C)(C)[C@H]2C(=O)O`, the Potency entry in the assay on AS120, with ATS189, in the assay on C2A, with CP185, with CP191 and in the assay on CP237 was “inactive” each time. Moreover, the Potency entry in the assay with CP238, with CP250, with CP252, with CP256, with CP265 and in the assay on CP329 was “inactive” throughout. The Potency result in the assay on DIV30, with ECU, in the assay on HB3, in the assay with P93_24, in the assay on P94_40 and with PC26 was “inactive” throughout. For the same compound, the Potency entry in the assay on SC27B and with TAB113 was “inactive” throughout.
As for `CC(C)(C)c1ccc(CN2CCN([C@H](c3ccccc3)c3ccc(Cl)cc3)CC2)cc1`, the Potency is 7.94 µM (active) in the assay on AS120; 8.91 µM (active) in the assay with ATS189; 10 µM (active) with C2A; 10 µM (active) in the assay with CP185; 10 µM (active) with CP191; 7.94 µM (active) in the assay with CP237. Also, the Potency in the assay with CP238 is 8.91 µM (active); in the assay with CP250, 8.91 µM (active); in the assay on CP252, 11.2 µM (active); with CP256 it was 10 µM (active); with CP265, 12.6 µM (active); in the assay on ECU, 10 µM (active). Moreover, the Potency is 8.91 µM (active) in the assay with HB3; 11.2 µM (active) in the assay with P93_24; 7.94 µM (active) with P94_40; 10 µM (active) with SC27B; 6.31 µM (active) in the assay with TAB113. Besides, the Potency result in the assay with CP329, in the assay on DIV30 and in the assay on PC26 was “inactive” throughout.

The record behind these values is PubChem BioAssay (NCATS).
